Assay results taken from PubChem BioAssay (Tox21).
Records with an inconclusive call do not appear. Active and inactive are the calls of the source. Unless noted, the call rests on the fitted dose curve.

Experiments:
[1] = Nuclear factor erythroid 2-related factor 2/antioxidant responsive element (Nrf2/ARE) small molecule agonists: qHTS cell viability counter screen in human keratinocytes (AID 1919968; active means well fitted curve in the direction sought with a large enough effect in the repeat runs; an effect the other way counts as inactive or inconclusive; further: nearly all actives have a fitted effect of over 55% in size; further: potency means the concentration at half of the fitted maximal effect)
How it was run: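 KeratinoSens cells (HaCaT keratinocytes stably carrying an ARE-luciferase reporter) were seeded at 1,500 cells/well and rested 5 h at 37 C/5% CO2. They were then exposed to compounds in DMSO for 23 h. Viability was read by CellTiter-Fluor fluorescence after 1 h.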

[2] = Nuclear factor erythroid 2-related factor 2/antioxidant responsive element (Nrf2/ARE) small molecule agonists: luciferase reporter gene qHTS assay in human keratinocytes (AID 1919969); further: nearly all actives have a fitted effect of over 35% in size; further: potency means the concentration at half of the fitted maximal effect
[3] = target: Gonadotropin-releasing hormone receptor (Homo sapiens) (UniProt P30968); test: Human gonadotropin-releasing hormone receptor (GnRHR) small molecule agonists, calcium flux assay in GnRHR-HEK293 cells (AID 1920063); further: nearly all actives have a fitted effect of over 35% in size
Chain of Gonadotropin-releasing hormone receptor (Homo sapiens) (P30968 whole entry, looked up): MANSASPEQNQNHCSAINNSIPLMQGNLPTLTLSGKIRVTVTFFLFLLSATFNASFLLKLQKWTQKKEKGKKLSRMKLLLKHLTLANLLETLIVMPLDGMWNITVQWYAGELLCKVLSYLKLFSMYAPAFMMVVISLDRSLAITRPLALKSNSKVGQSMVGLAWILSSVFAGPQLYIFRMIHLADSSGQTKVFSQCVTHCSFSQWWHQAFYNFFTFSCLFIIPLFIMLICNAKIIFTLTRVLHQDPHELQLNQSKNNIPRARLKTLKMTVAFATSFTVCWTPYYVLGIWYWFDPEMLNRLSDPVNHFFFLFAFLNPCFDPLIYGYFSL
How it was run: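 HEK293 cells stably expressing human GnRHR were plated 18 h at 37 °C, loaded with calcium dye 1 h at 37 °C, then given compound in agonist mode; fluorescence (Ex/Em 480/540) read kinetically for 3 min at 1 s intervals.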

[4] = target: KiSS-1 receptor (Homo sapiens) (UniProt Q969F8); test: Human kisspeptin (KISS1R) small molecule agonists, calcium flux assay in KISS1R-HEK293 cells (AID 1920064; active means well fitted curve in the direction sought with a large enough effect in the repeat runs; an effect the other way counts as inactive or inconclusive)
Chain of KiSS-1 receptor (Homo sapiens) (Q969F8 whole entry, looked up): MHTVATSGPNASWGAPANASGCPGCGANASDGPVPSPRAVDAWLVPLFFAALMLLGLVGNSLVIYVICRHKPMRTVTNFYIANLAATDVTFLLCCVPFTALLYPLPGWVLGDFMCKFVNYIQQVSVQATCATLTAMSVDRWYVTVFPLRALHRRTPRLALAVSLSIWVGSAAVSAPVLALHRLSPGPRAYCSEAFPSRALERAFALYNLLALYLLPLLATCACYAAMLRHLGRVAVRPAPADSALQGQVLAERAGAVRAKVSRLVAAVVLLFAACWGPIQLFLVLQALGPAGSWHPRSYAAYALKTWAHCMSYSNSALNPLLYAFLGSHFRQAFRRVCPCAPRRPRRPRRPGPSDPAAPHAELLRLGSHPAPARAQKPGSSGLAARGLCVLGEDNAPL
How it was run: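 HEK293 cells stably expressing human KISS1R were plated 18 h at 37 °C, loaded with calcium dye for 1 h at 37 °C, then given compound by pin tool. Fluorescence (Ex/Em 480/540) was read kinetically for 3 min.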

[5] = G protein-coupled receptor (GPCR) small molecule agonists, calcium flux assay: HEK293 wild type cell line counter screen (AID 1920065)
How it was run: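 Cells were plated and cultured 18 h at 37 C/5% CO2, then loaded with calcium dye for 1 h at 37 C. Compounds in DMSO were pin-transferred in agonist mode, and fluorescence (Ex/Em 480/540) was read kinetically for 3 min at 1 s intervals.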

[6] = p53 small molecule agonists, cell-based qHTS assay with rat liver microsomes (AID 1963578)
How it was run: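 Read-out is beta-lactamase reporter fluorescence (LiveBLAzer, 2 h, room temperature, dark) in p53RE-bla cells treated 16 h at 37 C with compound, rat liver microsomes and NADPH, both 0.5 mg/mL final.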

[7] = p53 small molecule agonists, cell-based qHTS assay: qHTS cell viability counter screen (AID 1963581); further: nearly all actives have a fitted effect of over 45% in size; further: potency means the concentration at half of the fitted maximal effect
How it was run: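 p53RE-bla HCT-116 cells were exposed to compounds for 16 h at 37 C; after the beta-lactamase FRET read in the same wells, CellTiter-Glo was added and luminescence (intracellular ATP) read after 30 min at room temperature.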

[8] = target: 5-hydroxytryptamine receptor 2A (Homo sapiens) (UniProt P28223); test: 5-hydroxytryptamine receptor 2A (HTR2A) small molecule antagonists, cell-based qHTS assay (AID 1963586); further: nearly all actives have a fitted effect of over 45% in size
Chain of 5-hydroxytryptamine receptor 2A (Homo sapiens) (P28223 whole entry, looked up): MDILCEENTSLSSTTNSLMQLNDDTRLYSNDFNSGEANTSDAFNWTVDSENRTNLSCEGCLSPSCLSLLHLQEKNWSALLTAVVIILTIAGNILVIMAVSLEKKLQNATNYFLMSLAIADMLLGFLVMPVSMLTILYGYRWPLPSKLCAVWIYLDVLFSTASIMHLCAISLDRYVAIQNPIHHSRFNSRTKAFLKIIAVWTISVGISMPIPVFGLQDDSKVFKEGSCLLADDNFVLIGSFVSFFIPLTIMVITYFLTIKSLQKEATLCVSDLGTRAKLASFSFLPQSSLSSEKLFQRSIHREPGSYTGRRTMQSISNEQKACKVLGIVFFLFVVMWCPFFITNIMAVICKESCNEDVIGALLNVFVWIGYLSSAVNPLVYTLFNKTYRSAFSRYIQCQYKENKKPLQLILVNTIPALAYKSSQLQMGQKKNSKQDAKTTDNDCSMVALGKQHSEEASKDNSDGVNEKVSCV
How it was run: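 Antagonist-mode intracellular calcium assay: DOI (4 nM) added after 5 min compound pre-incubation at room temperature to dye-loaded HTR2A-CHO cells. Fluorescence followed for 3 min, sampled every second.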

[9] = target: Muscarinic acetylcholine receptor M1 (Homo sapiens) (UniProt P11229); test: Cholinergic receptor muscarinic 1 (CHRM1) small molecule antagonists, cell-based qHTS assay (AID 1963588); further: nearly all actives have a fitted effect of over 40% in size; further: potency means the concentration at half of the fitted maximal effect
Chain of Muscarinic acetylcholine receptor M1 (Homo sapiens) (P11229 whole entry, looked up): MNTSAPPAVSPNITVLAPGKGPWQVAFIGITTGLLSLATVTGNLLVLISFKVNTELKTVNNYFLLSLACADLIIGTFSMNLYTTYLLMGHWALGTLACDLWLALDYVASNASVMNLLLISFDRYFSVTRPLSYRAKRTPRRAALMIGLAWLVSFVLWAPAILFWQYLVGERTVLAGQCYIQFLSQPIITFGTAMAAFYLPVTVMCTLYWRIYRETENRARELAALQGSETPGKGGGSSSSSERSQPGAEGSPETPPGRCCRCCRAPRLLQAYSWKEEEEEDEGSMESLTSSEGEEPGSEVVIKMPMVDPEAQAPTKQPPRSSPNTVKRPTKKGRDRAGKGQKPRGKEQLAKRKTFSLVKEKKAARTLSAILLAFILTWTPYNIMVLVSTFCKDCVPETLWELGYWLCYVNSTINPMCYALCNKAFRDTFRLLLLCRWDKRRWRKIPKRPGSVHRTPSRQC
How it was run: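 CHRM1-CHO calcium-flux assay, antagonist mode. Cells were seeded 18 h, dye-loaded 1 h at 37 C and given compound for 5 min at RT, then acetylcholine was added at 50nM. FDSS fluorescence was read 3 min; 15 concentrations, three runs.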

[10] = target: Muscarinic acetylcholine receptor M1 (Homo sapiens) (UniProt P11229); test: Cholinergic receptor muscarinic 1 (CHRM1) small molecule agonists, cell-based qHTS assay (AID 1963589); further: nearly all actives have a fitted effect of over 35% in size
How it was run: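 CHO cells stably expressing human CHRM1, seeded 18 h at 37 C/5% CO2, dye-loaded 1 h at 37 C, then given compound in agonist mode; intracellular calcium fluorescence read kinetically at 1 s intervals. Fifteen concentrations, three independent runs.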

[11] = target: Beta-2 adrenergic receptor (Homo sapiens) (UniProt P07550); test: Adrenergic beta2 receptor (ADRB2) small molecule antagonists, cell-based qHTS assay (AID 1963592); further: nearly all actives have a fitted effect of over 50% in size; further: potency means the concentration at half of the fitted maximal effect
Chain of Beta-2 adrenergic receptor (Homo sapiens) (P07550 whole entry, looked up): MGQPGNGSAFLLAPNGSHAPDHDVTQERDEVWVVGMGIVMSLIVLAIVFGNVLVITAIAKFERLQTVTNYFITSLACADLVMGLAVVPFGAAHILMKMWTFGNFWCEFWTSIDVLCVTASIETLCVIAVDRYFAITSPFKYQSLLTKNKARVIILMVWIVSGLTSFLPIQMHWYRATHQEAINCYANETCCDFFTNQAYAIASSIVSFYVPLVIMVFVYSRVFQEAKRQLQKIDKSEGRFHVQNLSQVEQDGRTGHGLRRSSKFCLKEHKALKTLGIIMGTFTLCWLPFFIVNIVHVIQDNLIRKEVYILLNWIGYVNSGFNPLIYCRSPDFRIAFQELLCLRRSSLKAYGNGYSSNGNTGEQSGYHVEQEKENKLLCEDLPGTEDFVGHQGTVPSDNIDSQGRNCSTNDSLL
How it was run: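 Cells (CHO, stable ADRB2 overexpression) incubated 18-20hr at 37C; compounds added from DMSO; agonist mix (1nM isoproterenol, 100uM IBMX, 25uM Ro-20-1724) added; 0.5hr RT; d2-cAMP and anti-cAMP-cryptate added; 1hr RT; 665/615 nm read.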

[12] = target: D(2) dopamine receptor (Homo sapiens) (UniProt P14416); test: Dopamine D2 receptor (DRD2) small molecule agonists, cell-based qHTS assay (AID 1963594); further: nearly all actives have a fitted effect of over 35% in size
Chain of D(2) dopamine receptor (Homo sapiens) (P14416 whole entry, looked up): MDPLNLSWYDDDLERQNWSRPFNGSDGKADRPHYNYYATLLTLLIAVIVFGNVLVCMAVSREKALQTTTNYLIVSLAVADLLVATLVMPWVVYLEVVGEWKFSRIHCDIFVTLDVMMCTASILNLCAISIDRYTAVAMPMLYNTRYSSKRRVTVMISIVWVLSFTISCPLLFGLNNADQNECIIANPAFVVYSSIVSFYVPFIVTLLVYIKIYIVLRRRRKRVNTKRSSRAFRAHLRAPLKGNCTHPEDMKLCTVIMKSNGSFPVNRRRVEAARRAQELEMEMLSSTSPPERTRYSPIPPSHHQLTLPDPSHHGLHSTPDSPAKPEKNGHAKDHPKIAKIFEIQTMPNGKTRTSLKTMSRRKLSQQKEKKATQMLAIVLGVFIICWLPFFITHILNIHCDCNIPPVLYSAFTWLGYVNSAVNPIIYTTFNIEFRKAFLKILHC
How it was run: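 cAMP accumulation in DRD2-HEK293 cells measured by HTRF after 1 h detection; compounds added 10 min before NKH477 (200nM […]) forskolin-analogue stimulation, 30 min at room temperature, with Ro20-1724 present at 0.1 mM final.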

[13] = target: D(2) dopamine receptor (Homo sapiens) (UniProt P14416); test: Dopamine D2 receptor (DRD2) small molecule antagonists, cell-based qHTS assay (AID 1963595; active means well fitted inhibition curve with a large enough effect in the signal ratio in the repeat runs, with a control signal flat; the % refers to the signal ratio; further: potency means the concentration at half of the fitted maximal effect)
How it was run: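 HTRF cAMP read-out at 665 and 620 nm emission (340 nm excitation). Antagonist mode: compounds were tested against 12 nM quinpirole in DRD2-HEK293 cells, with 200 nM NKH477 raising cAMP and 0.1 mM Ro20-1724 blocking its breakdown.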

[14] = p53 small molecule agonists, cell-based qHTS assay with human liver microsomes: qHTS cell viability counter screen (AID 1963579); further: nearly all actives have a fitted effect of over 45% in size
How it was run: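 Cells carrying the p53 response-element beta-lactamase reporter are treated for 16 h at 37 C with test compounds in the presence of human liver microsomes and NADPH (both 0.5 mg/mL final); ATP-based CellTiter-Glo luminescence then reports viability.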

[15] = p53 small molecule agonists, cell-based qHTS assay with rat liver microsomes: qHTS cell viability counter screen (AID 1963580); further: nearly all actives have a fitted effect of over 45% in size
How it was run: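 HCT-116 p53RE-bla, 4,000 cells/well, 5 h pre-incubation; cpd + rat liver microsomes 0.5 mg/mL + NADPH 0.5 mg/mL (final); 16 h, 37 C; CellTiter-Glo, 30 min RT; luminescence.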

[16] = p53 small molecule agonists, cell-based qHTS assay (AID 1963582; active means well fitted activation curve with a large enough effect in the signal ratio in the repeat runs, not every such curve was filed as active; the % refers to the signal ratio)
How it was run: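 p53RE-bla beta-lactamase reporter cells rested 5 h at 37 C/5% CO2, then received compounds in DMSO by pin transfer and were incubated 16 h at 37 C. LiveBLAzer B/G FRET substrate was loaded for 2 h at room temperature before fluorescence reading.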

[17] = target: 5-hydroxytryptamine receptor 2A (Homo sapiens) (UniProt P28223); test: 5-hydroxytryptamine receptor 2A (HTR2A) small molecule agonists, cell-based qHTS assay (AID 1963587); further: nearly all actives have a fitted effect of over 30% in size; further: potency means the concentration at half of the fitted maximal effect
How it was run: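 Kinetic calcium-flux fluorescence (2 min, 1 sec intervals) after compound addition in agonist mode. HTR2A-CHO cells were cultured 18 h, then dye-loaded 1 h at 37 C.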

[18] = cAMP Responsive Elements (CRE) small molecule agonists, cell-based qHTS assay (AID 1963590)
How it was run: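 CRE-bla HEK 293T cells in DMEM with 10% dialyzed FBS, NEAA, pyruvate and 25 mM HEPES were plated 18 h at 37 C/5% CO2, then exposed to compounds in DMSO for 3 h before LiveBLAzer B/G FRET substrate addition.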

[19] = cAMP Responsive Elements (CRE) small molecule antagonists, cell-based qHTS assay (AID 1963591; active means well fitted inhibition curve with a large enough effect in the signal ratio in the repeat runs, not every such curve was filed as active; the % refers to the signal ratio)
How it was run: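 CRE-bla HEK293T cells were plated 18 h at 37 °C/5% CO2, pinned with compound in DMSO, then stimulated with NKH477 at 0.25 uM final for 3 h. LiveBLAzer B/G FRET substrate was added and plates incubated 2 h at room temperature.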

[20] = target: Beta-2 adrenergic receptor (Homo sapiens) (UniProt P07550); test: Adrenergic beta2 receptor (ADRB2) small molecule agonists, cell-based qHTS assay (AID 1963593);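 further: CHO cells stably overexpressing human ADRB2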
How it was run: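 CHO cells stably over-expressing ADRB2 were plated overnight at 37C, then dosed with compounds plus a stimulation mix containing 100uM IBMX and 25uM Ro-20-1724 for 0.5hr at room temperature. cAMP was measured by HTRF competition, 1hr.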

Measured: Potency

Cc1cc(CCN2CCN(c3nsc4ccccc34)CC2)cc2c1NC(=O)CC2(C)C
inactive: [2] | [3] | [4] | [5] | [6] | [8] | [10] | [12]
active: [1] 48.6 µM | [7] 45.8 µM | [9] 16.8 µM | [11] 34.4 µM | [13] 0.243 µM

Nc1nnc(-c2ccc([N+](=O)[O-])o2)o1
active: [2] 61.1 µM
inactive: [1] | [3] | [4] | [5] | [6] | [14] | [15] | [7] | [16] | [8] | [17] | [9] | [10] | [18] | [19] | [11] | [20] | [12]

CC1=Nc2ccccc2C1(C)C
inactive: [1] | [3] | [4] | [5] | [14] | [15] | [8] | [9] | [10] | [19] | [11] | [20] | [12] | [13]
active: [2] 43.3 µM

Cc1ccc(O)c(C(=O)c2ccccc2)c1
inactive: [1] | [2] | [3] | [4] | [5] | [15] | [7] | [16] | [8] | [17] | [9] | [10] | [11] | [20] | [12] | [13]

O=S(=O)(O)c1cc(I)c(O)c2ncccc12
inactive: [1] | [2] | [3] | [4] | [5] | [14] | [15] | [7] | [16] | [8] | [17] | [9] | [10] | [18] | [19] | [11] | [20] | [13]

C[C@]12CC[C@H]3C(=CCc4cc(O)ccc43)[C@@H]1CCC2=O
inactive: [1] | [2] | [3] | [4] | [5] | [14] | [15] | [16] | [8] | [17] | [9] | [10] | [18] | [11] | [20] | [12] | [13]

O=C(O)CCCCCCCCCC(=O)O
inactive: [1] | [2] | [3] | [4] | [5] | [14] | [15] | [8] | [17] | [9] | [10] | [18] | [19] | [11] | [12] | [13]

CC(C)c1cccc(C(C)C)c1N1C(=O)c2ccc(O)cc2C1=O
inactive: [1] | [2] | [3] | [4] | [5] | [8] | [11] | [20] | [12] | [13]
active: [17] 43.6 µM | [9] 37.5 µM

CCOc1ccc(O)cc1
inactive: [1] | [2] | [3] | [4] | [5] | [14] | [15] | [16] | [8] | [17] | [9] | [10] | [19] | [11] | [12] | [13]

CC[N+](C)(CC)CC
inactive: [1] | [2] | [3] | [4] | [5] | [14] | [15] | [7] | [16] | [8] | [17] | [9] | [18] | [19] | [11] | [20] | [12] | [13]

CCCc1ccccc1O
inactive: [1] | [2] | [3] | [4] | [5] | [14] | [15] | [7] | [16] | [8] | [17] | [9] | [10] | [18] | [19] | [11] | [20] | [12] | [13]

CCCCN(CCN(CCCC)C(=O)N1CCOCC1)C(=O)N1CCOCC1
inactive: [3] | [4] | [5] | [6] | [7] | [16] | [17] | [9] | [10] | [11] | [20] | [12] | [13]
active: [1] 29.8 µM | [2] 21.1 µM

O=C(O)CCCl
inactive: [1] | [2] | [3] | [4] | [5] | [14] | [15] | [7] | [16] | [8] | [9] | [10] | [18] | [20] | [12] | [13]

CCc1c(C)[nH]c2c1C(=O)C(CN1CCOCC1)CC2 (centres undefined)
inactive: [1] | [2] | [3] | [4] | [5] | [14] | [15] | [7] | [16] | [17] | [9] | [10] | [18] | [19] | [12]
active: [13] 0.75 µM

C=CC(=O)OCCn1c(=O)n(CCOC(=O)C=C)c(=O)n(CCOC(=O)C=C)c1=O
inactive: [3] | [4] | [5] | [6] | [8] | [17] | [9] | [10] | [11] | [12] | [13]
active: [1] 30.6 µM | [2] 15.4 µM
